Experimental data reported in PubChem BioAssay (NCATS).
Results filed as inconclusive are left out. Active and inactive are the calls of the source. Unless noted, the call rests on the fitted dose curve; in most records, active means well fitted curve in the direction sought with a large enough effect; inconclusive means small, poorly fitted or top-dose-only effect, or another doubt; inactive means no such curve, though single readings can be large; an effect the other way counts as inactive or inconclusive.

Legend:
[1] = Cell Viability - Mesenchymal (AID 546); conditions: mesenchymal cells viability, qHTS; series mostly up to 91.7 µM;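 further: cells exposed to compound for 40 hours before reading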
In short: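 Human kidney mesenchymal cells from normal renal glomeruli, 1000 cells/well, rested 5 hr at 37 °C, then treated 40 hr at 37 °C in complete medium. Cellular ATP read by CellTiter-Glo luminescence; AC50 from Hill-equation fits.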

[2] = Cellular Toxicity (caspase-3) HepG2 (AID 654); conditions: HepG2 caspase-3 activation, luminescence, 0% = DMSO only, 100% = tamoxifen; series mostly up to 92.2 µM;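 further: cells exposed to compound for 16 hours before reading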
In short: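 Cells plated 5 hr at 37 °C, compound added, incubated 16 hr at 37 °C. Caspase-Glo 3/7 reagent followed, 20 min at room temperature, then luminescence read. Activation scored as signal increase; AC50 from Hill fit.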

[3] = Cellular Toxicity (caspase-3) Jurkat (AID 655); conditions: Jurkat caspase-3 activation, luminescence, DMSO = 0%, tamoxifen = 100%; series mostly up to 92.2 µM;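 further: cells exposed to compound for 16 h at 37 °C before reading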
In short: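 Luminescent caspase-3/7 readout (aminoluciferin substrate cleavage) in human T-cell leukemia Jurkat cells after 16 hr compound exposure. Concentration-response normalized to DMSO and 100 uM tamoxifen; AC50 by standard Hill equation.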

[4] = Cellular Toxicity (caspase-3) HUV-EC-C (AID 656); conditions: HUV-EC-C cells, caspase-3 activation (apoptosis), vehicle = 0, 100 µM tamoxifen = 100%; series mostly up to 92.2 µM
In short: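 Luminescent caspase-3/7 activation (aminoluciferin substrate cleavage) in HUV-EC-C cells after 16 hr compound exposure, 37°C. Signal normalized to DMSO basal and 100 uM tamoxifen as 100%; AC50 from concentration-response fitted with the Hill equation.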

[5] = Cellular Toxicity (caspase-3) SHSY5Y (AID 657); conditions: SH-SY5Y caspase-3 activation, DMSO zero, 10 µM staurosporine = 100%; series mostly up to 91.7 µM
In short: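 Luminescent caspase-3/7 readout (aminoluciferin release) in SH-SY5Y cells after 16 h compound exposure in complete medium. Activity scaled between DMSO basal and 10 uM staurosporine as 100%; concentration-response fitted to Hill equation for AC50.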

[6] = Cellular Toxicity (caspase-3) BJ (AID 658); conditions: BJ fibroblasts, luminescence, normalized: DMSO 0%, staurosporine 100%; series mostly up to 91.7 µM
In short: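 BJ human foreskin fibroblasts, 1000 cells/well, treated 16 hours at 37 °C in complete medium; caspase 3/7 activity by Caspase-Glo luminescence after 1 hr at room temperature. Normalized to DMSO and 10 uM staurosporine; AC50 from Hill fits.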

[7] = Cellular Toxicity (caspase-3) MRC-5 (AID 659); conditions: MRC-5 cells, luminescence, normalized: DMSO 0%, 10 µM staurosporine 100%; series mostly up to 91.7 µM
In short: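 MRC-5 human normal lung fibroblasts, 1500 cells/well, treated 16 h at 37 °C in complete medium. Caspase 3/7 measured by Caspase-Glo luminescence after 1 h at room temperature. Normalized to DMSO and 10 uM staurosporine; AC50 from Hill fit.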

[8] = Cellular Toxicity (caspase-3) Mesangial (AID 660); conditions: mesangial cells, normalized: DMSO 0%, 100 µM tamoxifen 100%; series mostly up to 91.7 µM;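 further: combined caspase 3 and 7 activity read by Caspase-Glo luminescence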
In short: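 Mesangial cells, 1000/well, 5 h settle at 37 °C; compound 16 h, 37 °C; Caspase-Glo 3/7 reagent 20 min RT; luminescence. Norm.: DMSO = 0%, tamoxifen 100 uM = 100%. AC50, Hill fit.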

[9] = Cellular Toxicity (caspase-3) SK-N-SH (AID 661); conditions: SK-N-SH caspase-3 activation, qHTS, DMSO as zero, staurosporine as full; series mostly up to 91.7 µM
In short: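 Human neuroblastoma SK-N-SH, 1500 cells/well, 5 hr pre-incubation, then compound 16 hr, 37 °C. Caspase-Glo 3/7 reagent, 1 hr RT, luminescence. Norm. to DMSO/10 uM staurosporine; Hill-fit AC50.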

[10] = Cellular Toxicity (caspase-3) H-4-II-E (AID 663); conditions: H-4-II-E rat hepatoma, scaled: DMSO 0%, 100 µM tamoxifen 100%; series mostly up to 92.2 µM;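 further: cells exposed to compound for 16 hr before readout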
In short: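 Rat hepatoma H-4-II-E cells (1500/well) plated 5 hr, then exposed to compound titrations for 16 hr at 37 °C. Caspase-Glo 3/7 luminescence read after 20 min at RT; data normalized to DMSO and 100 uM tamoxifen, AC50 from Hill fits.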

[11] = Cellular Toxicity (caspase-3) Hek293 (AID 664); conditions: HEK293 caspase-3 activation, DMSO = 0%, 100 µM tamoxifen = 100%; series mostly up to 92.2 µM;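 further: cells exposed to compound for 16 h at 37 °C before readout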
In short: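 Cells plated, 5 hr at 37 °C; compounds added; 16 hr at 37 °C; Caspase-Glo 3/7 reagent, 20 min RT; luminescence read. Activation expressed relative to DMSO and 100 uM tamoxifen, AC50 by Hill model.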

[12] = Cellular Toxicity (caspase-3) N2a (AID 665); conditions: N2a cells, luminescence, normalized: DMSO 0%, 10 µM staurosporine 100%; series mostly up to 92.2 µM;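 further: compound exposure lasted 16 h at 37 °C before readout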
In short: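 N2a cells, 1500/well, 5 h settle at 37 °C; cpd 16 h, 37 °C; Caspase-Glo 3/7, 1 h RT; luminescence. Norm: DMSO = 0, 10 uM staurosporine = 100%. AC50, Hill fit.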

[13] = Cellular Toxicity (caspase-3) NIH 3T3 (AID 666); conditions: NIH 3T3 caspase-3 activation, apoptosis/toxicity, 0% DMSO, 100% is 100 µM tamoxifen; series mostly up to 92.2 µM
In short: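 Luminescence from aminoluciferin released by caspase-3/7 cleavage of a peptide substrate served as read-out. Mouse fibroblast NIH 3T3 cells were exposed to compounds over a concentration range for 16 hours, and AC50 values came from standard Hill modelling.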

[14] = Cellular Toxicity (caspase-3) Renal Proximal Tubule (AID 667); conditions: renal proximal tubule cells, primary cells freshly taken from rat, solvent-only wells 0%, staurosporine 100%; series mostly up to 91.7 µM;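 further: cells exposed to compound for 16 hours at 37 °C before detection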
In short: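 Luminescent caspase 3/7 signal from peptide-aminoluciferin cleavage measures apoptosis in freshly isolated rat kidney proximal tubule cells after 16 h compound exposure. Concentration-response data are normalized to DMSO and 10 uM staurosporine, and AC50 values come from Hill equation fits.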

[15] = molecular target: Cytochrome P450 3A4 (Homo sapiens) (UniProt P08684); experiment: qHTS Assay for Inhibitors and Substrates of Cytochrome P450 3A4 (AID 884); conditions: recombinant CYP3A4, Luciferin-PPXE luminescence; series mostly up to 57.1 µM; further: nearly all actives have a fitted effect of over 50% in size
In short: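 20 nM human CYP3A4 with 25 uM Luciferin-PPXE (at KM) in 200 mM KPO4, preincubated 10 min with compound; NADPH regeneration started a 60 min RT reaction. Luciferin detected by luminescence, normalized to 57 uM ketoconazole as full inhibition.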

[16] = molecular target: 3',5'-cyclic-AMP phosphodiesterase 4B (Homo sapiens) (UniProt Q07343); experiment: qHTS Assay for Inhibitors of PDE-IV (AID 607; active means well fitted activation curve with a large enough effect in the main read-out, with a control signal flat, not every such curve was filed as active); conditions: HEK293 ACTOne CNG channel cells, membrane potential fluorescence; series mostly up to 22.9 µM
In short: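 Live HEK293 cells with a modified cyclic nucleotide-gated (CNG) channel report intracellular cAMP via membrane-potential dye fluorescence (ex 535/em 590 nm). Endogenous PDE-IV was targeted. Compounds were tested at up to 22.9 uM final; RO 20-1724 100 uM served as control.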

[17] = molecular target: Guanine nucleotide-binding protein G(i) subunit alpha-1 (Homo sapiens) (UniProt P63096); experiment: qHTS Assay for Inhibitors of RGS12 GoLoco Motif Activity (Green Fluorophore) (AID 879); conditions: Galphai1/FITC-RGS12 GoLoco peptide, fluorescence polarization; series mostly up to 57.1 µM;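 further: negative values mean loss of peptide binding seen as reduced polarization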
In short: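 Fluorescence polarization assay: 50 nM Gαi1 with 10 nM FITC-labeled RGS12 GoLoco peptide in 10 mM Tris pH 7.5, 150 mM NaCl, 0.1 mM GDP, 0.05% NP40, 10 min at room temperature with compound.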

Measured: outcome

Chain of Cytochrome P450 3A4 (Homo sapiens) (P08684 whole entry, looked up): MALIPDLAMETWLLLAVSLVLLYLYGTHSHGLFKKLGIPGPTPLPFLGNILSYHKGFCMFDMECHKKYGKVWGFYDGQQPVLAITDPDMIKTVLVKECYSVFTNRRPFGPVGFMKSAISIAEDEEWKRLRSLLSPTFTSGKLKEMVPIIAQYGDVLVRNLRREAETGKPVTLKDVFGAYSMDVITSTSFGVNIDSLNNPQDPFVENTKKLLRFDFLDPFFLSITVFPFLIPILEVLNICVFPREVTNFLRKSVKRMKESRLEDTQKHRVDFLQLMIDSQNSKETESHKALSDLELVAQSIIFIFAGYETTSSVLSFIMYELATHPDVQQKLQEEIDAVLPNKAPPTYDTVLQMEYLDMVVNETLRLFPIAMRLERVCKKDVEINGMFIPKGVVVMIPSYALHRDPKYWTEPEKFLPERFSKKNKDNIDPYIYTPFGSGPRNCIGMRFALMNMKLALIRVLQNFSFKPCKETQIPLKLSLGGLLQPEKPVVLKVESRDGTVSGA
Chain of 3',5'-cyclic-AMP phosphodiesterase 4B (Homo sapiens) (Q07343 whole entry, looked up): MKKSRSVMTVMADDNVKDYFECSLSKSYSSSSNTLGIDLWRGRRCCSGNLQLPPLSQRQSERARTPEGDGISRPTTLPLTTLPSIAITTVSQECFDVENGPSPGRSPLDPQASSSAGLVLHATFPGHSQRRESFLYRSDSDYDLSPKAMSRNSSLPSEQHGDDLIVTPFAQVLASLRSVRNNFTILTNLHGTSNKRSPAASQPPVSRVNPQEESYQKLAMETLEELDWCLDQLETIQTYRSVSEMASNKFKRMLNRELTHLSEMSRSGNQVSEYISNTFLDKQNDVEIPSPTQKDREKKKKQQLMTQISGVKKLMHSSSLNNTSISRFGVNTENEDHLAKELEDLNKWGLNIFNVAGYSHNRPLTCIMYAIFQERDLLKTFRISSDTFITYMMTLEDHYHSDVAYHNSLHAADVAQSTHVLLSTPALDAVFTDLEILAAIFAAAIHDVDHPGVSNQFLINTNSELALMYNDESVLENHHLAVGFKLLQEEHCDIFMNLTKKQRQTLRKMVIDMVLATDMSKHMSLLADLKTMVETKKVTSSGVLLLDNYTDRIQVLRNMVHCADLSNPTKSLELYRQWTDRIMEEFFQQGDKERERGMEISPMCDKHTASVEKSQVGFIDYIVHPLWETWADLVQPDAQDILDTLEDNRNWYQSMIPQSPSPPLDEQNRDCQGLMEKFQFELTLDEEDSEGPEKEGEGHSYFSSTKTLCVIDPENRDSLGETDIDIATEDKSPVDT
Chain of Guanine nucleotide-binding protein G(i) subunit alpha-1 (Homo sapiens) (P63096 whole entry, looked up): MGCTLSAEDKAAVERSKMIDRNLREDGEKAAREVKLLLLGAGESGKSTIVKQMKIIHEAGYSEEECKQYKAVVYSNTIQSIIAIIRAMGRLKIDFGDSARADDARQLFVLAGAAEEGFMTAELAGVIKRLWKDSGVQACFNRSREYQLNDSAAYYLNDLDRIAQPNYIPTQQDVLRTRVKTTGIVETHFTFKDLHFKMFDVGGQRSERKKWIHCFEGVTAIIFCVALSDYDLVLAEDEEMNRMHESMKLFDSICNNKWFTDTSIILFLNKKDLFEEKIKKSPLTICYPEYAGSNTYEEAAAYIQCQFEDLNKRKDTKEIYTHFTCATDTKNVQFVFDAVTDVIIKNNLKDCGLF

CCCC(O)C(CC)CO (centres undefined)
inactive: [1] | [2] | [3] | [4] | [5] | [6] | [7] | [8] | [9] | [10] | [11] | [12] | [13] | [14] | [15]

O=C(c1ccccc1)C(O)c1ccccc1 (centres undefined)
inactive: [1] | [2] | [3] | [4] | [5] | [6] | [7] | [8] | [9] | [10] | [11] | [12] | [13] | [14] | [15]

NS(=O)(=O)c1cc2c(cc1C(F)(F)F)NCNS2(=O)=O
inactive: [16]

CCc1cccc(CC)c1NC(=O)CN(CC(=O)O)CC(=O)O
inactive: [16]

COc1ccc(O)cc1
inactive: [1] | [2] | [3] | [4] | [5] | [6] | [7] | [8] | [9] | [10] | [11] | [12] | [13] | [14] | [15]

Cc1ncc(CO)c(CN)c1O
inactive: [16]

CCCCOC(=O)c1ccc(N)cc1
inactive: [1] | [16] | [2] | [3] | [4] | [5] | [6] | [7] | [8] | [9] | [10] | [11] | [12] | [13] | [14]

NCc1ccc(S(N)(=O)=O)cc1
inactive: [16]

COc1ccc(NS(=O)(=O)c2ccc(N)cc2)nn1
inactive: [16]

CCOC(=O)[C@H](CCc1ccccc1)N[C@@H](C)C(=O)N1CCC[C@H]1C(=O)O
inactive: [16]

O=S1(=O)OC(c2ccc(O)cc2)(c2ccc(O)cc2)c2ccccc21
inactive: [16]

Cc1c(NC(=O)c2cccnc2)c(=O)n(-c2ccccc2)n1C
inactive: [16]

CCN(CC)C(=O)c1cccc(C)c1
inactive: [1] | [2] | [3] | [4] | [5] | [6] | [7] | [8] | [9] | [10] | [11] | [12] | [13] | [14]

CCS(=O)(=O)CCn1c([N+](=O)[O-])cnc1C
inactive: [16]

CC(=O)NS(=O)(=O)c1ccc(N)cc1
inactive: [1] | [16] | [2] | [3] | [4] | [5] | [6] | [7] | [8] | [9] | [10] | [11] | [12] | [13] | [14]

CCCNC(C)(C)COC(=O)c1ccccc1
inactive: [16]

CC(=O)N[C@@H](CC(C)C)C(=O)O
inactive: [16]

CC(=O)OCC(COC(C)=O)OC(C)=O
inactive: [1] | [2] | [3] | [4] | [5] | [6] | [7] | [8] | [9] | [10] | [11] | [12] | [13] | [14] | [15]

CC(C)(C)C(=O)OCOC(=O)[C@@H]1N2C(=O)[C@@H](NC(=O)[C@H](N)c3ccccc3)[C@H]2SC1(C)C
inactive: [16]

CCCCCC(N)=O
inactive: [1] | [2] | [3] | [4] | [5] | [6] | [7] | [8] | [9] | [10] | [11] | [12] | [13] | [14] | [15]

CC(=O)Nc1ccccc1
inactive: [1] | [2] | [3] | [4] | [5] | [6] | [7] | [8] | [9] | [10] | [11] | [12] | [13] | [14] | [15]

CC(=O)Nc1cccc(O)c1
inactive: [1] | [2] | [3] | [4] | [5] | [6] | [7] | [8] | [9] | [10] | [11] | [12] | [13] | [14] | [15]

FC(F)(F)C(Cl)Br (centres undefined)
inactive: [1] | [2] | [3] | [4] | [5] | [6] | [7] | [8] | [9] | [10] | [11] | [12] | [13] | [14] | [15]

NC(N)=NCCN1CCCCCCC1
inactive: [16]

CN1C(C)(C)CCCC1(C)C
inactive: [17]

NC(=O)CC[C@@H](N)C(=O)O
inactive: [17]
